# Measured values from PubChem BioAssay AID603 (National Center for Advancing Translational Sciences (NCATS), 2007).
# Screen size: about 71,000 compounds; about 180 (0.25%) were called active. What follows is part of a selection rich in actives, with near analogues and random picks from the rest. Unmarked numbers belong to inactive results. Calls follow the shape of the dose curve; as a rule, active = well fitted curve in the direction sought with a large enough effect; inconclusive = small, poorly fitted or top-dose-only effect; inactive = flat fitted curve, though single readings scatter.
# System: DNA polymerase III holoenzyme (E. coli)
# Assay: qHTS Assay for Inhibitors of DNA Polymerase III Holoenzyme System
# Details: reconstituted DNA polymerase III holoenzyme replication, biochemical; series mostly up to 57.1 µM; activity change, negative = inhibition: at the top concentration
# Procedure: NIH Molecular Libraries Screening Centers Network [MLSCN]
# NIH Chemical Genomics Center [NCGC]
# Assay Provider: Charles McHenry, University of Colorado
# E. coli DNA polymerase III holoenzyme complex was assayed for DNA production by fluorescent detection of the double-stranded DNA product with PicoGreen dye. The holoenzyme complex was reconstituted from the following purified protein components: DNA Polymerase III, beta subunit processivity factor, SSB single-stranded DNA binding protein, and Primase. Single-stranded, circular M13Gori was used as a substrate with dNTPs and NTPs also supplied to the substrate reagent. Compounds from the NCGC collection were incubated with the holoenzyme mixture for 15 min at room temperature to allow binding to occur, and then the reaction was started by the addition of substrate. After 30 min incubation at room temperature, PicoGreen solution containing EDTA was added to stop the reaction and to visualize the double-stranded DNA produced. Reaction progress was measured in a ViewLux CCD imager in fluorescence intensity mode by using 480 nm excitation and 540 nm emission filter set.
# NCGC Assay Protocol Summary:
# Buffer. 50 mM Hepes-KOH, pH 7.5, 5 % Glycerol, 0.02% NP40, 30 mM potassium;
# glutamate, 1.5 mM Magnesium Acetate, 16 uM TCEP.
# Buffer in columns 3 and 4 as negative control (no enzyme).
# Substrate solution: 5 uM each dATP, dGTP, dCTP and TTP, 50 uM each GTP, CTP, UTP and 200 uM ATP, 1.4 nM M13gori (final concentrations).
# Enzyme: 154 nM SSB, 2 nM Primase, 1 nM Beta, 0.35 nM Pol III (final concentrations).
# PicoGreen/EDTA: 10 mM Tris-HCl, 10 mM EDTA, 5 uM PicoGreen (final concentrations).
# Control titration: ChemBridge 5805060 (from 10 mM, then 1:2, in duplicate) was pin-transferred to upper half of column 2.
# Three uL of holoenzyme mixture were dispensed to 1536-well Greiner black solid bottom plates. Compounds and controls (23 nL) were transferred via Kalypsys PinTool. The plates were incubated for 15 min at room temperature, and then 1 uL of substrate solution was added to start the reaction. After room temperature incubation for 35 minutes, 1 uL of PicoGreen solution was added to each well and the plates were read 480 nm excitation and 540 nm emission using ViewLux (Perkin-Elmer) High-throughput CCD imager and fluorescence protocol settings.
# Keywords: NIH Roadmap, MLSCN, MLI, MLSMR, qHTS, NCGC, DNA Polymerase III, DNAPol3, DNAPoly3, DNA replication targets
# % is scaled to controls: 0 for no effect and ±100 for the full control effect.
Structure (SMILES),"activity change, negative = inhibition",Potency
COc1ccc(-n2ncc3c(N4CCCc5ccccc54)ncnc32)cc1,0.2%,–
N#Cc1ccc(CN2CCCC3(CCN(C(=O)c4ccco4)CC3)C2)cc1,22.9%,–
Cc1cc(C)cc(NC(=O)C2CCN(c3nc(C)cc(C)n3)CC2)c1,-1.5%,–
Cc1noc(C)c1-c1nccc(N2CCOCC2)n1,-4.8%,–
Oc1ccc(O)c2c(O)cccc12,–,15.8 µM (active)
c1ccc(Nc2n[nH]nc2-c2ccccc2)cc1,-5.3%,–
CCOC(=O)c1c(C2CC2)csc1NC(=O)CSCc1c(C)noc1C,-5.2%,–
O=C(NCc1ccccn1)c1ccc2nc(-c3ccco3)c(-c3ccco3)nc2c1,–,3.98 µM (active)
O=C(Nc1ccn(Cc2ccc(F)cc2)n1)c1ccncc1,2.3%,–
O=C(Cn1nnc(-c2ccc3c(c2)OCO3)n1)NCc1ccco1,-4%,–
COc1ccc(C(=O)N2CCC3(CC2)CCN(c2ccccn2)CC3)cc1,-5.7%,–
COc1cccc2cc(C(C)N(CCCN3CCOCC3)C(=O)Nc3ccc(Cl)cc3)oc12 (stereo not drawn),-0.7%,–
O=C(c1ccc(O)cc1)c1ccc(C(=O)O)c(C(=O)O)c1,-2.9%,–
CC[N+](C)(CC)CCC[n+]1c(-c2ccccc2)c2cc(N)ccc2c2ccc(N)cc21,–,2 µM (active)
CN1CCCC(OC(=O)COc2ccc(Br)cc2)C1 (stereo not drawn),-3.3%,–
CCOC(=O)c1nnn(CC(=O)Nc2cccc(F)c2)c1C(=O)OCC,-1%,–
COc1ccc(OC)c(C(=O)c2ccc(C(=O)O)cc2)c1,1.1%,–
CS(=O)(=O)N1CCC2(CC1)CN(c1ccncc1)C2,-4.4%,–
O=C(O)/C(=C/c1c(C(=O)O)[nH]c2cc(Cl)cc(Cl)c12)c1ccccc1,–,31.6 µM (active)
O=C(c1cc(C(F)(F)F)cc(C(F)(F)F)c1)N1CCC[C@@]2(CCN(c3ccccn3)C2)C1,-5.9%,–
COc1ccc(CC(=O)n2nc(-c3cccnc3)nc2N)cc1,-4.3%,–
CCCC(=O)Nc1c(O)c2ccccc2[nH]c1=O,1.8%,–
CCCn1c(-c2ccc(F)cc2)nc2c(NCC3CCCN3CC)nc(C)nc21 (stereo not drawn),-1.2%,–
Oc1ccccc1CNCc1ccccc1O,-9.4% [at 11.4 µM],–
c1ccc2cc3[nH]c(CN4CCCCC4)nc3cc2c1,-7.3%,–
C=CCOC(=O)c1ccccc1C(=O)OCC=C,8.7%,–
CC(C)NC(=O)CCCn1c(=S)[nH]c2cc3c(cc2c1=O)OCO3,-4.2%,–

Structure (SMILES),"activity change, negative = inhibition",Potency
COc1ccc(C)c(Cn2c(-c3nonc3N)nc3ccccc32)c1,3.6%,–
CCOc1ccc(CCNC(=O)C2CCN(c3ccc(N4CCOCC4)nn3)CC2)cc1OCC,-4.2%,–
CSc1ccc(S(=O)(=O)NCc2ccc(Cl)cc2)cc1,2.9%,–
COc1ccc(OC)c(CN2C(=O)CCC2(C)C(=O)NC2CCCCCC2)c1 (stereo not drawn),-4.8%,–
Cc1cn(C2C=CC(CO)O2)c(=O)[nH]c1=O (stereo not drawn),0%,–
Nc1nonc1C(=O)NCCc1ccccc1,-6.7%,–
O=S(=O)(c1cccc(S(=O)(=O)N2CCC(n3nnc4ccccc43)CC2)c1)N1CCCCC1,-5.3%,–
CC(=O)OCC(COC(C)=O)OC(C)=O,6%,–
CCCC[C@@H]1C[C@H]1C(NC(=O)c1ccco1)c1ccc(C(=O)OC)cc1 (stereo partly drawn),-5.4%,–
c1cncc(-c2nc(N3CCNCC3)c3ccccc3n2)c1,-8.1%,–
O=c1cc(-c2ccc(O)c(O)c2)oc2cccc(O)c12,-19.4%,–
CCC1Oc2ccc(Cl)cc2N(CC(=O)O)C1=O (stereo not drawn),-1.1%,–
CCCCSc1nc2c(c(=O)n1CC)SC(C)C2 (stereo not drawn),-8.4%,–
Cc1ccc(S(=O)(=O)Nc2ccccc2CNc2c(C)n(C)n(-c3ccccc3)c2=O)cc1,-1.6%,–
c1ccc(CSCCc2ccncc2)cc1,-2.4% [at 11.4 µM],–
O=C(Nc1ccon1)c1cccc(Cl)c1,-2.9%,–
Cc1ccc(N2C(=O)c3oc4ccccc4c(=O)c3C2c2cccnc2)nc1 (stereo not drawn),inactive,–
CCCOC(=O)Cc1c(O)c2ccccc2[nH]c1=O,2.4%,–
Cc1cc(NC(=O)COc2ccc(Cl)cc2Cl)n(CCC#N)n1,-3.1%,–
CC(=O)NC(C)c1nc2ccccc2n1Cc1ccccc1F (stereo not drawn),-0.1%,–
COc1ccccc1NC(=O)C1=C(C)Nc2nnnn2C1c1cccc(Br)c1 (stereo not drawn),-0.8%,–
CCOC(=O)C1Cn2c(nc3c(c2=O)C(C)(CC)Cc2ccccc2-3)S1 (stereo not drawn),2.7%,–
COC(=O)[C@@]1(Cc2ccc(F)cc2)[C@H]2c3cc(C(=O)N(C)C)n(CCc4c[nH]c5ccc(OC)cc45)c3C[C@H]2CN1C(=O)c1ccccc1,-11%,–
CC(C)C[C@@H](CC(=O)N[C@@H](CCC(=O)O)CC(=O)O)NC(=O)[C@@H]1CCCC[C@H]1NC(=O)C[C@@H](NC(=O)C[C@H](Cc1c[nH]c2ccccc12)NC(=O)[C@@H]1CCCC[C@H]1N)C(C)C,1.5%,–
Cc1cc(C)nc(SCc2ccccc2C#N)n1,-13.8%,–
COCCNc1nc(-n2nc(C)cc2C)nc2sc3c(c12)CCCC3,-2.3%,–
